Inconclusive results are not listed. Calls of active or inactive are those of the source. Calls follow the shape of the full dose curve.
biological target: 5-hydroxytryptamine receptor 2A (Homo sapiens) (UniProt P28223); experiment: 5-hydroxytryptamine receptor 2A (HTR2A) small molecule antagonists, cell-based qHTS assay (AID 1963586); conditions: HTR2A-CHO cells, DOI-induced calcium flux, fluorescence; series mostly up to 61.5 µM; activity, negative = inhibition: at the top concentration; also: nearly all actives have a fitted effect of over 45% in size
From the text: National Center for Advancing Translational Sciences [NCATS]
Division of Preclinical Innovation [DPI]
U.S. Environmental Protection Agency [EPA]
National Institutes of Environmental Health Sciences [NIEHS]
National Toxicology Program [NTP]
U.S. Food and Drug Administration [FDA]
The HTR2A receptor is a subtype of the 5-HT2 receptor that belongs to the serotonin receptor family and is a G protein-coupled receptor (GPCR). The HTR2A-CHO cell line stably expressing human 5-hydroxytryptamine receptor 2A (HTR2A) can be used for screening antagonists of interactions between 5-HT2 and its ligands. The HTR2A-CHO calcium flux assay is a homogeneous fluorescence-based assay for detecting the intracellular calcium level using FDSS kinetic plate reader system.
Tox21 Assay Protocol Summary:
HTR2A-CHO cells were dispensed at 2000 cells/3uL/well in 1536-well black-clear bottom plates using a Multidrop Dispenser. After the assay plates were incubated at a 37 C/5% CO2 incubator for 18 h, 3 uL of Dye Loading Buffer was transferred to the assay plate by a Flying Reagent Dispenser. The assay plates were incubated at 37 C for 1h. For antagonist mode, 23 nL of compounds dissolved in DMSO, positive controls or DMSO only was transferred to the assay plate by a pin tool. After 5 min incubation at room temperature, 1.5 uL of 4-Iodo-2,5-dimethoxy-alpha-methylbenzeneethanamine hydrochloride (DOI) at 4nM was added to each well. The fluorescence intensity in the plates was measured using FDSS 7000EX kinetic plate reader for 3 min at 1 sec intervals.
% is scaled to controls: 0 for no effect and ±100 for the full control effect; potency is read from the fitted curve at half-maximal effect.

5-hydroxytryptamine receptor 2A (Homo sapiens), sequence (P28223 whole entry, looked up): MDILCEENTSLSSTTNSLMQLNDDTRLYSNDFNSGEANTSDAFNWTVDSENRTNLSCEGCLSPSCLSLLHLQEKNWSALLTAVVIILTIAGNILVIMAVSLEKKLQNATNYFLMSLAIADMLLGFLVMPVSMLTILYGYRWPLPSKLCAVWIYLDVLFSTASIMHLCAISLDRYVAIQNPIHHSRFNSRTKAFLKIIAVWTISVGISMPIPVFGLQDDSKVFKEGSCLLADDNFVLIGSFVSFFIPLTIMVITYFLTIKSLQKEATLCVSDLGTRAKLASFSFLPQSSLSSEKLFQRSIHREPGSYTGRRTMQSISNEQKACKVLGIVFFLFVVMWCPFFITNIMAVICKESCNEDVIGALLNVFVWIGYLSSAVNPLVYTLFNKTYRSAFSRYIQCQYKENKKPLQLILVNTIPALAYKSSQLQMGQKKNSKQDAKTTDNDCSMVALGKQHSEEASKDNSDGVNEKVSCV

| Compound | Potency | activity, negative = inhibition |
| --- | --- | --- |
| C=CCN1C[C@H](C(=O)N(CCCN(C)C)C(=O)NCC)C[C@@H]2c3cccc4[nH]cc(c34)C[C@H]21 | 0.0006 µM (active) | – |
| CCCCCCCC/C=C\CCCCCCCC(=O)N(C)CC(=O)O | – | 4.07% (inactive) |
| CC1(C)[C@@H](O)CC[C@]2(C)[C@H]3C(=O)C=C4[C@@H]5C[C@@](C)(C(=O)O)CC[C@]5(C)CC[C@@]4(C)[C@]3(C)CC[C@@H]12 | – | -45.4% (inactive) |
| O=[N+]([O-])c1ccc(Cl)cc1Cl | – | 0.41% (inactive) |
| OCCN1CCN(CCO)CC1 | – | -18.4% (inactive) |
| CCCCCCCC1CCC(=O)O1 (stereo not given) | – | -1.11% (inactive) |
| CCCOCC(C)OCC(C)O (stereo not given) | – | -20.5% (inactive) |
| CCOC(=O)c1ccc(C#Cc2ccc3c(c2)C(C)(C)CCS3)nc1 | – | 11.5% [at 28.5 µM] (inactive) |
| CNC(=O)C(c1ccccc1)c1ccccc1 | – | 11.1% (inactive) |
| NC(=O)c1c(Cl)cccc1Cl | – | -2.15% (inactive) |
| CC(C)O.CC(C)O.CCOC(=O)/C=C(\C)O.CCOC(=O)/C=C(\C)O.[Ti] | – | -3.01% (inactive) |
| Clc1cccc(Cl)n1 | – | -1.47% (inactive) |
| CC(C)COC(=O)CC(C(=O)OCC(C)C)S(=O)(=O)O (stereo not given) | – | -11.9% (inactive) |
| COc1cccc2sc(N)nc12 | – | -27.3% (inactive) |
| CCCCCCCCC(CO)CCCCCC (stereo not given) | – | 16% (inactive) |
| O=C1NC(=O)[C@@H]2CC=CC[C@H]12 | – | 6.3% (inactive) |
| COC(=O)CSc1cc(N=c2sc(=O)n3n2CCCC3)c(F)cc1Cl | – | -25.9% (inactive) |
| COC(=O)/C=C(\C)CCC=C(C)C | – | -11.3% (inactive) |
| COc1cc(C(C)C)c2c(c1)S(=O)(=O)N(COc1cc(=O)n3cccc(OCCN4CCCCC4)c3n1)C2=O | – | 4.6% [at 12.7 µM] (inactive) |
| C=CCCCCCCCCOC(C)=O | – | 2.35% (inactive) |

| Compound | Potency | activity, negative = inhibition |
| --- | --- | --- |
| CC(C)CCC(=O)CCC(C)C | – | -2.34% (inactive) |
| CCCc1ncc(C[n+]2ccccc2C)c(N)n1 | – | 5.6% [at 28.5 µM] (inactive) |
| Cc1ccccc1 | – | -14.5% (inactive) |
| O=[N+]([O-])c1ccc(O/N=C/c2cc(Br)c(O)c(Br)c2)c([N+](=O)[O-])c1 | – | 24.3% (inactive) |
| Nc1nc(Cl)cc(Cl)n1 | – | 11% (inactive) |
| CCCOC(=O)c1c(Cl)c(Cl)c(Cl)c(Cl)c1C(=O)OCCC | – | 12.5% (inactive) |
| O=C(O)C(c1ccc(Cl)cc1)c1ccc(Cl)cc1 | – | -9.38% (inactive) |
| CC(C)c1nnc2ccc(-c3ocnc3-c3cc(F)ccc3F)cn12 | – | -31.8% (inactive) |
| CO/N=C(/C(=O)N[C@@H]1C(=O)N2C(C(=O)[O-])=C(C[n+]3ccn4ncccc43)CS[C@H]12)c1nsc(N)n1 | – | 4.49% [at 28.5 µM] (inactive) |
| CC(CCO)CCCC(C)(C)O (stereo not given) | – | 0.599% (inactive) |
| O=C=Nc1ccc(Cl)c(Cl)c1 | – | 2.96% (inactive) |
| COc1ccccc1N1CCN(CC(O)COc2cccc3ccccc23)CC1 (stereo not given) | 5.79 µM (active) | – |
| CC(C)(COC(=O)c1ccccc1)COC(=O)c1ccccc1 | – | -0.106% (inactive) |
| O=C(O)CCSSCCC(=O)O | – | -3.28% (inactive) |
| CC(=O)Nc1cccc(N)c1 | – | -3.76% (inactive) |
| CC1(C)C(=O)NC(=O)N1CO | – | -22.5% (inactive) |
| CC(C)(C)CC(C)(C)c1ccc(OCCO)cc1 | – | -26.6% (inactive) |
| CC(CN=Cc1ccccc1O)N=Cc1ccccc1O (stereo not given) | – | -28.7% (inactive) |
| N#CCCOCCC#N | – | 4.27% (inactive) |
| Nc1c(Cl)cc(Cl)cc1[N+](=O)[O-] | – | 29.7% (inactive) |

Reference: PubChem BioAssay (Tox21)
